Hits are enriched below; roughly 7.9% of the tested compounds scored in any of these assays.
MCF10A rerep = DNA re-replication induction in MCF 10a cells. MCF 10A DNA re-replication, Hoechst nuclear intensity, 48 h. Potency, µM (top dose mostly 46.1 µM), inactives show at the highest dose activity, positive = re-replication, hits mostly activators. hit rate 2.9% among 350,000. AID 624296; also: % of control where 0% means no effect; nearly all actives have a fitted effect of over 50% in size
SW480 rereplic = induces DNA re-replication in SW480 colon adenocarcinoma cells | Potency, µM (titrated, usually from 46.1 µM), without a hit: at the highest dose re-replication activation, hits mostly activators | SW480 DNA re-replication, Hoechst DNA content imaging, 48 h | hit rate 1.8% among 340,000; also: % of control where 0% means no effect; nearly all actives have a fitted effect of over 55% in size
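Hoechst fluorescence of nuclei (405 nm excitation, 500-530 nm emission) measured by plate-scanning imager after 48 hr compound exposure at 37 C; re-replication scored as increased number of nuclei with elevated intensity.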
KB-V1 MDR tox = kills drug-selected multidrug resistant KB-V1 cells; KB-V1 MDR cells viability, CellTiter-Glo, 72 h; Potency, µM (series often up to 46.1 µM), usual class: cytotoxic; hit rate 3.4% among 400,000; also: % is scaled to controls: 0 for no effect and ±100 for the full control effect; nearly all actives have a fitted effect of over 60% in size
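Drug-selected KB-V1 cells, grown in DMEM lacking phenol red with 10% FBS, receive compound titrations; after three days at 37 degrees C, surviving cell ATP is quantified by CellTiter-Glo luminescence and responses normalized and curve-fitted.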
HT1080NT lethal = kills 2HG-producing HT-1080-NT fibrosarcoma cells. HT-1080-NT fibrosarcoma viability, CellTiter-Glo ATP luminescence, 48 h. hit rate 1.6% among 360,000. Potency, µM (titrated, usually from 46.1 µM), for inactives: top-dose activity, negative = less viability, usual class: cytotoxic;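 also: NT is the 2HG producing partner of a matched IDH1 knockdown line; 0% = DMSO-treated cells and -100% = media-only wells without cells; nearly all actives have a fitted effect of over 55% in size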
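HT-1080-NT; 750 cells/well; 5% FBS RPMI; 48 h compound, 37 degrees C; CellTiter-Glo luminescence; curve fitting and curve-class assignment.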
HT1080 IDH1KD tx = HT-1080 IDH1 knockdown cell toxicity (counter line) | HT-1080 IDH1 knockdown viability, ATP luminescence, 48 h | AID 686971 | hit rate 2% among 360,000 | Potency, µM (highest dose often 46.1 µM), without a hit: top-dose activity, negative = toxicity, actives largely listed as cytotoxic;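 also: 0% = DMSO wells and -100% = cell-free medium wells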
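Knockdown cells (IDH1KD HT-1080) received compounds 2 h after plating at 750 cells/well and were kept 48 h at 37 °C in 5% FBS RPMI. A CellTiter-Glo luminescence read gave % activity for curve fitting.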
KB-3-1 cytotox = KB-3-1 parental cell cytotoxicity; hit rate 1.4% among 400,000; Potency, µM (series often up to 46.1 µM), usual class: cytotoxic; KB-3-1 viability, CellTiter-Glo ATP luminescence, 72 h; AID 1347075; also: % is scaled to controls: 0 for no effect and ±100 for the full control effect; nearly all actives have a fitted effect of over 60% in size
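KB-3-1 cells, DMEM (no phenol red) + 10% FBS; compound by pin transfer, 72 h, 37 °C. Readout: CellTiter-Glo luminescence after 10 min. Data normalized, curve-fitted.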
Numbers without * were called inactive; i = inactive; ? = inconclusive; . = not tested or not shown; ! = not confirmed by another sample; [ ] = dose if it differs, or a comment. Calls follow the shape of the dose curve; as a rule, active = well fitted curve in the direction sought with a large enough effect; inconclusive = small, poorly fitted or top-dose-only effect, or another doubt; inactive = no such curve, though single readings can be large; an effect the other way counts as inactive or inconclusive. Potency is read from the fitted curve at half-maximal effect.

SMILES	MCF10A rerep	SW480 rereplic	KB-V1 MDR tox	HT1080NT lethal	HT1080 IDH1KD tx	KB-3-1 cytotox
O=C(Nc1ccc2ccccc2c1)Nc1nnc(-c2ccccc2Cl)s1	.	.	i	.	.	i
CC(=O)Nc1ccc(NC2=Nc3ccccc3N3C2=Nc2c(c(C)nn2-c2ccccc2)C3c2ccccc2)cc1 (stereo not given)	?	?	?	16%	17%	8.2µM*
CC(C)n1c(O)c(N=NC(=O)CNC(=O)Cc2ccc(Cl)cc2)c2ccccc21	-17%	-4%	i	3%	0%	i
COC(=O)c1c(NC(=O)C(Cl)Cl)sc2c1C(C(=O)OC)CC2 (stereo not given)	8.2µM*	?	i	3%	-10%	i
COc1cccc(C(=O)N/N=C/C(Br)=C/c2ccccc2)c1	8.2µM*	?	3.7µM*	?	12µM*	?
Cn1c(=O)c2c(ncn2Cc2ccc(Cl)c(Cl)c2)n(C)c1=O	17%	8%	2.6µM*	-13%	-21%	?
Cc1ccc(-n2cc(CN3CCC(CO)(Cc4cccc(C(F)(F)F)c4)CC3)cn2)cc1	23%	-4%	?	23µM*	18µM*	?
CN(C)S(=O)(=O)c1cccc(N=C2NN=C(c3ccccc3)CS2)c1	11%	13µM*	?	?	?	?
CC1COc2ccccc2N1C(=O)c1ccc(Cl)cc1 (stereo not given)	2%	-3%	i	2%	6%	i
CCN1CCN(Cc2cccc(Oc3ccc(Cl)cc3)c2)CC1	16µM*	16µM*	?	?	?	i
COc1ccc2c(c1)CC(C(=O)NCc1ccc(F)cc1)CO2 (stereo not given)	.	.	i	.	.	i
COc1ccc2[nH]c(=O)c(CN(Cc3ccccc3OC)Cc3nnnn3CC3CCCO3)cc2c1 (stereo not given)	0%	-1%	?	4%	-16%	i
CCN1CCN(c2cc(C)c3cc(NC(=S)N4CC(C)CC(C)C4)ccc3n2)CC1 (stereo not given)	?	?	i	?	16µM*	i
CC(O)CNCc1ccc(-c2ccccc2)cc1 (stereo not given)	?	?	i	-29%	-23%	i
CCCCOc1ccc(CNC(=O)c2ccc(-c3nc(CN4CCc5ccccc54)c(C)o3)cc2)cc1	.	.	?	.	.	18µM*
CCOC(=O)Nc1nc2ccc(Cn3cccc3)cc2[nH]1	3.3µM*	1.3µM*	1.2µM*	3.3µM*	?	0.58µM*
CC(=O)C1CCC2C3CC=C4N(C)C(=O)CCC4(C)C3CCC12C (stereo not given)	10%	0%	?	9%	17%	i
O=c1[nH]cnc2c1ccn2C1OC(CO)C(O)C1O (stereo not given)	2.1µM*	-1%	16µM*	.	.	15µM*
COc1ccc(N2CCN(c3csc4ccc(Cl)cc4c3=O)CC2)cc1	.	.	i	.	.	?
CCN1CCN(C(=O)Cn2ncc3c4ccccc4n(Cc4ccccc4F)c3c2=O)CC1	.	.	i	.	.	i
CCc1cccc(NC(=O)Cn2c(=O)n(-c3ccccc3C)c(=O)c3c2c2cc(C)ccc2n3C)c1	.	.	i	.	.	i
Cc1ccc(OCCCCN2CCCCC2)cc1	1%	-7%	i	1%	3%	i
COc1ccccc1N1CCN(C(=O)c2cc(CC(C)C)on2)CC1	.	.	i	.	.	i
CCC1CCC/C1=N\NC(=O)c1cc(C)[nH]n1 (stereo not given)	2.9µM*	16µM*	i	21%	0%	i
COc1cc2ccccc2cc1C(=O)Nc1ccc(Cc2ccncc2)cc1	21µM*	18µM*	9.2µM*	-30%	?	18µM*
SMILES	MCF10A rerep	SW480 rereplic	KB-V1 MDR tox	HT1080NT lethal	HT1080 IDH1KD tx	KB-3-1 cytotox
O=C(c1ccccc1)c1ccccc1	-2%	0%	i	-10%	5%	i
C=CCC[C@@H](Cc1ccc(F)cc1)C(=O)OC[C@@H](NC(=O)[C@@H](CC=C)CC(=O)N(CCO)Cc1ccccc1)c1ccccc1	?	25%	?	21µM*	?	?
O=C(CCN1CCN(CCO)CC1)Nc1ccc(OCc2ccccc2)cc1	7%	-4%	i	-12%	-11%	i
CSc1ncc(Cl)c(C(=O)N(C)c2ccccc2)n1	.	.	i	.	.	i
CCc1ccccc1Nc1nc2cc(Cl)c(Cl)cc2nc1-n1nc(C)cc1C	.	.	i	.	.	i
CC(=O)Nc1cccc(C(=O)Nc2ccccc2N2CCOCC2)c1	?	?	15µM*	?	?	16µM*
CN(C)S(=O)(=O)c1cccc(NC(=O)c2cncc(Br)c2)c1	?	-12%	15µM*	6%	20%	i
CC(=Nc1ccccc1)C1=C(O)C(Cc2ccc(O)cc2)NC1=O (stereo not given)	0.46µM*	0.13µM*	?	0.58µM*	?	0.21µM*
CCOC(=O)C1=CCN(S(=O)(=O)c2ccccc2C)C1c1ccc(F)cc1 (stereo not given)	.	.	i	4%	0%	i
Nc1c(C(=O)OCC(=O)Nc2ccc(Cl)cc2[N+](=O)[O-])[nH]c(=O)[nH]c1=O	23µM*	-2%	i	0%	-2%	i
CCCOc1ccc(CNC(=O)CCCN2C(=O)CSc3c2c(C)nn3-c2ccccc2)cc1	.	.	i	.	.	i
CC(C)NC(=O)C1(C)CSCC(=O)N1Cc1cccc(C(F)(F)F)c1 (stereo not given)	.	.	i	15%	9%	i
COc1ccc(C(=O)Nc2ccc(S(=O)(=O)N(Cc3ccccc3)c3ccccc3)cc2)cc1	.	.	2.3µM*	.	.	i
CC(=O)C1=CCC(c2ccccc2)N(S(=O)(=O)c2ccccc2C)C1 (stereo not given)	.	.	i	-8%	-17%	i
O=S(=O)(c1ccc2ccccc2c1)N1CCN(C2CCN(Cc3ccccc3)CC2)CC1	1%	-4%	7.3µM*	-19%	-25%	i
O=C1CN(C(=O)c2ccc(S(=O)(=O)N3CCCC3)cc2)C(c2ccc(F)cc2)c2cc(F)ccc2N1 (stereo not given)	.	.	?	.	.	i
Cc1onc(-c2ccccc2Cl)c1C(=O)N1CCN(c2cccc(Cl)c2)CC1	?	7.3µM*	1.3µM*	2.6µM*	2.1µM*	2.3µM*
Cc1cc(C)c2cc(C#N)c(N3CCCC3)nc2c1	?	?	i	1%	-1%	i
c1ccc(OCCN2CCN(C(c3ccccc3)c3ccccc3)CC2)cc1	?	0.65µM*	i	-13%	-14%	i

Bioassay records as filed in PubChem BioAssay.
